In general, AC50 refers to the concentration at which the activity in the assay is half-maximal.

The values that follow come from PubChem BioAssay (EPA / NIEHS).

Values joined by “and” are separate entries in the source; they are usually repeats but may differ in a detail not shown here. Equal values may be shown once. More than one record can exist for a structure, and the calls need not agree. Active and inactive are the calls of the source. Rule for the calls: active = hit-call score of the fitted dose curve at least 0.9, where 1 is the maximum; inactive = score below 0.9.

Read-out in the test: Interleukin-6 (IL6), IL6 (gene 3569)
Put plainly: BSK_CASM3C_IL6: BioMAP Diversity Plus: CASM3C Assay for Interleukin-6 (IL6) Biomarker Activity for (AID 2283040). The conditions noted are these: primary human coronary artery smooth muscle cells; actives raise or lower the signal.
For `C=C(C)C(=O)OCC(F)(F)C(F)(F)C(F)(F)C(F)(F)C(F)(F)C(F)(F)C(F)(F)F`, the result was inactive.

Consider `Nc1ccc([N+](=O)[O-])cc1O`, for which the result was inactive.

Consider `FC(F)(F)C(F)(F)C(F)(F)C(F)(F)C(F)(F)C(F)(F)CCS`, for which the outcome was inactive. Consider `O=S(=O)(OCC(F)F)C(F)(F)F`, for which the result was inactive. On the same count and under the same terms, as for `Cc1ccc(S(=O)(=O)OCC(F)(F)C(F)(F)C(F)(F)C(F)(F)C(F)(F)C(F)F)cc1`, the entry is “inactive”; as for `N=C(N)C(F)(F)C(F)(F)C(F)(F)C(F)(F)C(F)(F)C(F)(F)C(F)(F)F`, “inactive”; as for `CCCCOCCOCCOC(=O)CCCCC(=O)OCCOCCOCCCC`, “inactive”. Turning to `OCCCC(F)(F)C(F)(F)C(F)(F)C(F)(F)C(F)(F)C(F)(F)C(F)(F)F`, the AC50 is 42.1 µM (active) and 48.2 µM (active). Take `FC(F)(F)C(F)(F)C(F)(F)C(F)(F)CCI`: the outcome was inactive. On the same count and under the same terms, for `FC(F)(F)C(F)(F)C(F)(F)C(F)(F)C(F)(F)C(F)(F)C(F)(F)C(F)(F)F` the value was “inactive”; for `FC(F)(Br)C(F)(F)C(F)(F)C(F)(F)C(F)(F)C(F)(F)Br`, “inactive”; for `FC1CC(F)(F)C(F)(F)C1(F)F` (stereo unspecified), “inactive”.

Turning to `FC(F)(I)C(F)(F)C(F)(F)C(F)(F)I`, the AC50 is 45.6 µM (active) and 44.9 µM (active) and 30 µM (active). In the case of `OCC(F)(F)C(F)(F)C(F)(F)C(F)F`, the result was inactive.

`C=CC(=O)OCC(F)(F)C(F)(F)C(F)(F)C(F)(F)COC(=O)C=C`: the AC50 is 7.96 µM (active) and the outcome was inactive. On to `C=C(C)C(=O)OCC(F)(F)C(F)(F)C(F)(F)F`, for which the outcome was inactive. Consider `CCCCCCOC(=O)c1ccccc1O`, for which the outcome was inactive. Still for that read-out and setting: for `FC(F)(F)C(F)(F)CNCC(F)(F)C(F)(F)F` the value was “inactive”. `O=C(O)C(F)(F)C(F)(F)C(F)(F)C(F)(F)C(F)(F)C(F)(F)C(F)(F)C(F)(F)C(F)(F)C(F)F`: the result was inactive.

For `C=CC(F)(F)C(F)(F)C(F)(F)C(F)(F)C(F)(F)C(F)(F)C(F)(F)C(F)(F)C=C`, the result was inactive. On the same count and under the same terms, as for `O=C(Cl)C(F)(F)C(F)(F)C(F)(F)C(F)(F)C(F)(F)C(F)(F)C(F)(F)C(F)(F)F`, the entry is “inactive”. On to `O=C(O)C(F)(F)C(F)(F)C(F)(F)C(F)(F)C(F)(F)C(F)(F)C(F)(F)C(F)(F)Cl`, for which the result was inactive. Turning to `O=P(O)(O)OCCC(F)(F)C(F)(F)C(F)(F)C(F)(F)C(F)(F)C(F)(F)F`, the result was inactive.

For the molecule `C#C[C@]1(O)CC[C@H]2[C@@H]3CCc4cc(OC)ccc4[C@H]3CC[C@@]21C`, the result was inactive.

Regarding `CCCCC(CC)COP(=O)(O)OCC(CC)CCCC` (stereo unspecified), the outcome was inactive. The same measure, in the same setting: for `O=C(O)C(F)(F)C(F)(F)C(F)(F)C(F)(F)C(F)(F)C(F)(F)C(F)(F)C(F)(F)C(F)(F)C(F)(F)C(F)(F)C(F)(F)F` the value was “inactive”; for `C=C(C)C(=O)OCCC(F)(F)C(F)(F)C(F)(F)C(F)(F)C(F)(C(F)(F)F)C(F)(F)F`, “inactive”.

On to `O=C(O)C(F)(F)C(F)(F)C(F)(F)C(F)(F)C(F)(F)C(F)(F)C(F)(F)C(F)(F)C(F)(F)C(F)(F)C(F)(F)C(F)(F)C(F)(F)F`, for which the result was inactive. Same read-out and setting: as for `O=C(O)C(F)(OC(F)(F)C(F)(OC(F)(F)C(F)(F)C(F)(F)F)C(F)(F)F)C(F)(F)F` (stereo unspecified), the entry is “inactive”; as for `CC(C)(C)C(=O)CC(=O)C(F)(F)C(F)(F)C(F)(F)F`, “inactive”.

Take `CCCCCCCCC(F)(F)C(F)(F)C(F)(F)C(F)(F)C(F)(F)C(F)(F)F`: the result was inactive.

Take `CCCCCCCCCCCCCCCC[N+](C)(C)Cc1ccccc1`: the AC50 is 3.74 µM (active). Turning to `C=CC/C=C/C/C=C/C/C=C/C`, the outcome was inactive.

In the case of `O=C(O)C(F)(OC(F)(F)C(F)(OC(F)(F)C(F)(OC(F)(F)C(F)(F)C(F)(F)F)C(F)(F)F)C(F)(F)F)C(F)(F)F` (stereo unspecified), the outcome was inactive. Take `CS(C)(=O)=O`: the result was inactive.
